Among the data in PubChem BioAssay (NCI) are growth inhibition values, retold here.

Compounds without any hit were thinned out: in the full panel of roughly 79,000, 15% have a hit. Unmarked numbers belong to inactive results. Activity calls are given as the source filed them. No stated cut-off is given here; in the data, active means growth inhibition above about 70%; inactive means the rest.

Assay [1] in a line: NCI Yeast Anticancer Drug Screen. Data for the rad50 strain (AID 155).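 Further: 0% = growth of vehicle-only cultures of the same strain.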 Particulars: S. cerevisiae rad50 strain growth inhibition; at 50.0 µM; active compounds read high. The method in brief:
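A DNA repair-deficient yeast mutant serves as the test organism; compound-induced growth inhibition is calculated against vehicle-treated cells.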

Assay [2] in a line: NCI Yeast Anticancer Drug Screen. Data for the mec2-1 strain (AID 157). Particulars: S. cerevisiae mec2-1 strain, at 50.0 µM, active compounds read high. Put shortly: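 Cells of the genetically defined mec2-1 yeast strain are incubated with test compound. Inhibition of growth is calculated against vehicle-treated controls.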
A short description of assay [3]: NCI Yeast Anticancer Drug Screen. Data for the sgs1 mgt1 strain (AID 161).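 Further: 0% = growth of cultures given vehicle only.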 Particulars: S. cerevisiae sgs1 mgt1 strain, at 50.0 µM, active compounds read high. Put shortly:
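Mutant yeast exposed to compound; growth scored against vehicle-only wells.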

The nature of assay [4]: NCI Yeast Anticancer Drug Screen. Data for the cln2 rad14 strain (AID 165).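 Further: 0% = growth equal to vehicle treated cultures.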 The conditions noted are these: S. cerevisiae cln2 rad14 strain, at 50.0 µM, active compounds read high. The method in brief: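 The screen exposed genetically defined yeast (cln2 rad14) to test compounds and scored growth inhibition relative to vehicle-treated controls.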
Assay [5] in a line: NCI Yeast Anticancer Drug Screen. Data for the bub3 strain (AID 167). The conditions noted are these: S. cerevisiae bub3 mutant strain, at 50.0 µM, active compounds read high. Put shortly:
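Inhibition values come from growth of compound-treated mutant yeast normalised to vehicle-treated controls.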

A short description of assay [6]: NCI Yeast Anticancer Drug Screen. Data for the mlh1 rad18 strain (AID 175). Particulars: S. cerevisiae mlh1 rad18 strain growth inhibition; at 50.0 µM; active compounds read high. The method in brief: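 Compound-treated yeast growth, normalised to vehicle controls. Strain bears defined DNA repair mutations.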

`CC(C)(C)NO`: the growth inhibition in assay [1] was 7.3%; in assay [2], -0.85%; in assay [3], 7.65%; in assay [4] it was 3.4%; in assay [5], 13.6%; in assay [6] it was -3.8%.

Take `CCC/C=N/Nc1ccc([N+](=O)[O-])cc1[N+](=O)[O-]`: the growth inhibition in assay [1] was -11.3%; in assay [2], -9.95%; in assay [3], 0.3%; in assay [4], -12.5%; in assay [5] it was 0.9%; in assay [6], -16.1%.

On to `O=C(CN=C(CN(c1ccccc1)c1ccccc1)Oc1c(Cl)cc(Cl)cc1Cl)N1c2ccccc2Sc2ccccc21`, for which the growth inhibition was 4.75% in assay [1]; -10.8% in assay [2]; 36.5% in assay [3]; -36.2% in assay [4]; -14.7% in assay [5]; 7.8% in assay [6].

As for `CCCCC/C(=N\Nc1ccc([N+](=O)[O-])cc1[N+](=O)[O-])c1ccc(-c2ccccc2)cc1`, the growth inhibition in assay [1] is 13.9%; in assay [2], 6.05%; in assay [3] it was -6.9%; in assay [4], 19.1%; in assay [5], -5.95%; in assay [6], 0.6%.

For `CC1=NN(C(=O)c2ccc(Cl)cc2)C(=O)/C1=C/c1ccc(Cl)cc1`, the growth inhibition in assay [1] was -28.6%; in assay [2], -47.4%; in assay [3], -69.2%; in assay [4], -19.6%; in assay [5], -33%; in assay [6] it was -44.2%.

As to `COc1c(NC(=O)Nc2ccc(SC)cc2)cccc1[N+](=O)[O-]`, the growth inhibition in assay [1] is 2.35%; in assay [2], 15.6%; in assay [3], 23.6%; in assay [4], 5.1%; in assay [5], 41.3%; in assay [6], 9.65%.

For the compound `OCCN(CCO)c1ncnc2c1ncn2-c1ccc(CCCl)cc1`, the growth inhibition in assay [1] is 5.3%; in assay [2] it was -3.1%; in assay [3], -2.85%; in assay [4] it was 6.05%; in assay [5], 19%; in assay [6] it was 0.1%.

As to `CCC(=O)/C=C/c1cc(OC)c(OC)c(OC)c1`, the growth inhibition is 7.15% in assay [1]; -24.9% in assay [2]; -4.4% in assay [3]; -36.9% in assay [4]; -9.1% in assay [5]; 2.4% in assay [6].

`CC(C)[C@@H]1NC(=O)[C@@H]2N=C(O[C@H]2C)[C@H](C(C)C)NC(=O)C2N=C1O[C@H]2C`: the growth inhibition was 11% in assay [1]; 4.75% in assay [2]; 2.15% in assay [3]; 9.45% in assay [4]; 10.3% in assay [5]; -34.1% in assay [6].

As for `CCOC(=O)C(c1ccccc1)c1ccccc1`, the growth inhibition in assay [1] was -11.4%; in assay [2], -26.7%; in assay [3], -17.6%; in assay [4] it was -43.2%; in assay [5], -12.8%; in assay [6], -12.2%.

Turning to `CCOc1c(OC)ccc(C(C)=O)c1O`, the growth inhibition in assay [1] was -17.8%; in assay [2], -15.2%; in assay [3], -22.1%; in assay [4] it was -2.35%; in assay [5] it was 3%; in assay [6], -17.2%.

`CCOC1C(Br)Cn2c(=O)c3cc4ccccc4cc3c(=O)n2C1C` (stereo not given): the growth inhibition in assay [1] is 61.2%; in assay [2] it was 8.15%; in assay [3], 21.6%; in assay [4], 44.3%; in assay [5], 33.6%; in assay [6] it was 33.2%.

Turning to `CO/C(=N\N=C\c1ccccc1F)c1ccncc1`, the growth inhibition in assay [1] was -25.9%; in assay [2], -64.8%; in assay [3], -70.8%; in assay [4], 1.7%; in assay [5] it was -28.6%; in assay [6] it was -60.6%.

For `CC(=O)Oc1ccc(/C=C/c2ccccn2)cc1`, the growth inhibition in assay [1] is 6.6%; in assay [2], -1.75%; in assay [3] it was -1.5%; in assay [4] it was -55.1%; in assay [5], 3.75%; in assay [6], 15.3%.

For the compound `Cc1ccccc1/C=N\NC(=O)CCCC(=O)N/N=C/c1ccccc1C`, the growth inhibition is -8.9% in assay [1]; 2.5% in assay [2]; -25.5% in assay [3]; 8.7% in assay [4]; 24.4% in assay [5]; -9.4% in assay [6].

In the case of `CCC/C(Cl)=N\OC(=O)Nc1ccc(OC(F)(F)F)cc1`, the growth inhibition in assay [1] is 24%; in assay [2] it was 24.8%; in assay [3], 91% (active); in assay [4], 20.1%; in assay [5], 28.8%; in assay [6] it was 58.6%.

Take `NC(N)=NCCCC(O)C(=O)O` (stereo not given): the growth inhibition in assay [1] is -10.6%; in assay [2], -11.8%; in assay [3], -6.85%; in assay [4], -2.95%; in assay [5], 2.25%; in assay [6], 0.85%.

As for `COc1ccc(NC(=O)NCc2ccc(C)c(C)c2)cc1`, the growth inhibition is -0.8% in assay [1]; 38.8% in assay [2]; 22.3% in assay [3]; -3.05% in assay [4]; 20.1% in assay [5]; 35% in assay [6].

Regarding `COc1ccc(/C(=C/n2ccnc2)C(O)c2ccc(OC)c(OC)c2)cc1OC` (stereo not given), the growth inhibition in assay [1] is -16.5%; in assay [2], -11.8%; in assay [3], -31.8%; in assay [4], -2.25%; in assay [5], -2.8%; in assay [6], -11.3%.

Turning to `Cc1cc(C)[n+](C)c(/C=C/c2ccc([N+](=O)[O-])cc2)n1`, the growth inhibition was 14.2% in assay [1]; 6.95% in assay [2]; 15.6% in assay [3]; 27.8% in assay [4]; 22.4% in assay [5]; 23.2% in assay [6].
